# Experimental data as given in a collection of fitness landscapes (doi:10.1126/science.1257360).
# Whole data set: some 140,000 sequences, median “enrichment ratio after two sorts for PhoP signalling” near 0, cut for the highest 2% near 11. This is one part of a sample in which the highest values are shown more often than they occur.
# B1: PhoQ; a variant is named by its letters at X, in order, P23837 (parent)
# chain: MKKLLRLFFPLSLRVRFLLATAAVVLVLSLAYGMVALIGYSVSFDKTTFRLLRGESNLFYTLAKWENNKLHVELPENIDKQSPTMTLIYDENGQLLWAQRDVPWLMKMIQPDWLKSNGFHEIEADVNDTSLLLSGDHSIQQQLQEVREDDDDAEMTHSVAVNVYPATSRMPKLTIVVVDTIPVELKSSYMVWSWFIYVLSANLLLVIPLLWVAAWWSLRPIEALAKEVRELEEHNRELLNPATTRELTSLVRNLNRLLKSERERYDKYRTTLTDLTHSLKTPLXXLQXXLRSLRSEKMSVSDAEPVMLEQISRISQQIGYYLHRASMRGGTLLSRELHPVAPLLDNLTSALNKVYQRKGVNISLDISPEISFVGEQNDFVEVMGNVLDNACKYCLEFVEISARQTDEHLYIVVEDDGPGIPLSKREVIFDRGQRVDTLRPGQGVGLAVAREITEQYEGKIVAGESMLGGARMEVIFGRQHSAPKDE
# Variants of: B1
# Assay: enrichment ratio after two sorts for PhoP signalling (ratio (wild type AVST 3.29)); higher = more functional
# Conditions: with PhoP (E. coli)
row,Variant,enrichment ratio
1,HYGV,≤ 0.25
2,IFME,≤ 0.25
3,FRHK,≤ 0.25
4,PAGH,≤ 0.25
5,QFCS,≤ 0.25
6,SPYV,≤ 0.25
7,WPGT,≤ 0.25
8,YLNI,≤ 0.25
9,PLSF,≤ 0.25
10,NISM,0.899
11,TISM,27.4
12,ANSM,16.6
13,ALSF,12.1
14,ANSF,5.47
15,RISM,≤ 0.25
16,ALHF,≤ 0.25
17,EYYP,≤ 0.25
18,PMHD,≤ 0.25
19,APSK,≤ 0.25
20,YWYS,≤ 0.25
21,KTMK,≤ 0.25
22,RNCC,≤ 0.25
23,TSSQ,11.8
24,QASK,≤ 0.25
25,QPSQ,≤ 0.25

row,Variant,enrichment ratio
1,KASQ,≤ 0.25
2,TPSQ,≤ 0.25
3,KSSQ,≤ 0.25
4,FSSQ,≤ 0.25
5,QSSQ,11.3
6,QASQ,23.3
7,LWCS,≤ 0.25
8,KPGV,≤ 0.25
9,FAWD,≤ 0.25
10,LEFH,≤ 0.25
11,ELWP,≤ 0.25
12,MRDF,≤ 0.25
13,TCQR,4.53
14,MICH,2.87
15,MQTH,≤ 0.25
16,MQCI,1.41
17,MQCC,11.8
18,MILH,0.967
19,MICC,29.6
20,IQVR,≤ 0.25
21,NDHA,≤ 0.25
22,MDME,≤ 0.25
23,RVHQ,≤ 0.25
24,YHNL,≤ 0.25
25,THNI,14.1

row,Variant,enrichment ratio
1,SHNI,8.22
2,NHNI,≤ 0.25
3,THNL,12.7
4,NHNL,≤ 0.25
5,YPKW,≤ 0.25
6,AGAF,3.66
7,TPRL,≤ 0.25
8,VHGI,≤ 0.25
9,MTGD,≤ 0.25
10,MTGI,11.7
11,AIGI,11.8
12,ANHA,≤ 0.25
13,GHGI,≤ 0.25
14,YTGI,≤ 0.25
15,AGGI,12.9
16,AHGI,≤ 0.25
17,GNGI,≤ 0.25
18,AGFP,≤ 0.25
19,ANGI,22.1
20,IIYR,≤ 0.25
21,DKAR,≤ 0.25
22,LMEW,≤ 0.25
23,VFIY,≤ 0.25
24,TTGI,9.44
25,ATGI,13.1

row,Variant,enrichment ratio
1,TMGI,20.6
2,TSGI,12.8
3,ATGS,5.38
4,MMGI,≤ 0.25
5,KSGI,≤ 0.25
6,KCGI,≤ 0.25
7,TMFP,≤ 0.25
8,MGHD,≤ 0.25
9,TSDS,0.648
10,FMNE,≤ 0.25
11,SEAQ,13.7
12,TEAQ,28
13,QEAQ,≤ 0.25
14,SRAQ,≤ 0.25
15,SLAQ,3.9
16,NEAQ,≤ 0.25
17,LILM,≤ 0.25
18,MPQI,≤ 0.25
19,IQHE,≤ 0.25
20,EPTW,≤ 0.25
21,NMAC,≤ 0.25
22,SMPC,≤ 0.25
23,TMAC,28.2
24,SMTC,8.15
25,CMAC,23.4

row,Variant,enrichment ratio
1,KMAC,≤ 0.25
2,NNAC,≤ 0.25
3,SMAC,12.5
4,GMAC,≤ 0.25
5,VQIW,≤ 0.25
6,NELI,≤ 0.25
7,MAEF,≤ 0.25
8,RVFY,≤ 0.25
9,SKNN,≤ 0.25
10,NLIQ,≤ 0.25
11,NALY,≤ 0.25
12,SALK,15.2
13,SALY,11.8
14,SAAT,3.66
15,KYLK,≤ 0.25
16,SPLK,≤ 0.25
17,QILN,≤ 0.25
18,NALN,≤ 0.25
19,SALT,11.2
20,SAVT,0.95
21,CALN,65
22,KALY,≤ 0.25
23,AFGW,≤ 0.25
24,DHYR,≤ 0.25
25,VAYT,≤ 0.25

row,Variant,enrichment ratio
1,QIHG,2.32
2,YSRD,≤ 0.25
3,NFVV,≤ 0.25
4,SALN,11.9
5,SALS,11.5
6,SAMK,17.9
7,SALA,5.84
8,SAMS,7.54
9,SAPA,≤ 0.25
10,SACN,9.88
11,SAMG,5.01
12,KALN,≤ 0.25
13,SYEW,≤ 0.25
14,PEIY,≤ 0.25
15,VINR,≤ 0.25
16,ELMR,≤ 0.25
17,DFTI,≤ 0.25
18,LCMM,26.9
19,TQMM,57.7
20,LCWM,≤ 0.25
21,FQMM,5.91
22,SPMM,≤ 0.25
23,KFMM,≤ 0.25
24,SEMM,32.5
25,SYMM,0.307

row,Variant,enrichment ratio
1,SRMM,1.64
2,SAMM,12.7
3,NQMM,≤ 0.25
4,SIMM,1.49
5,PFQY,≤ 0.25
6,GAKN,≤ 0.25
7,FYYW,≤ 0.25
8,FFHN,≤ 0.25
9,SYFV,≤ 0.25
10,WNTR,≤ 0.25
11,WKFY,≤ 0.25
12,EDEV,≤ 0.25
13,TFAW,≤ 0.25
14,HTHM,≤ 0.25
15,YRCS,≤ 0.25
16,RLLR,≤ 0.25
17,YAMM,3.27
18,YTMM,11.8
19,TGMM,16
20,YYMM,≤ 0.25
21,STMM,18.6
22,KYMM,≤ 0.25
23,SQMM,3.97
24,RGMM,≤ 0.25
25,SWMM,≤ 0.25

row,Variant,enrichment ratio
1,SSMM,19.1
2,NGMM,≤ 0.25
3,APTA,≤ 0.25
4,HDAK,≤ 0.25
5,NSKR,≤ 0.25
6,FYPF,≤ 0.25
7,SSWP,≤ 0.25
8,IRWL,≤ 0.25
9,QACS,≤ 0.25
10,PGDN,≤ 0.25
11,GRMN,≤ 0.25
12,NMLY,≤ 0.25
13,FTMM,12.1
14,SHMM,2.18
15,GGMM,≤ 0.25
16,NHMM,≤ 0.25
17,FSMM,4.33
18,NIMM,16
19,MTMM,59.5
20,WIMM,≤ 0.25
21,THMM,17.6
22,YHMM,≤ 0.25
23,QPMM,≤ 0.25
24,MMMM,≤ 0.25
